Hit rate of the full screen: of about 39,000 compounds, about 1,500 (3.8%) were called active. Many of the other results were omitted from the sample, so actives are more common in it than they were.
test system: HSkMC (human skeletal muscle cells); assay: cytotoxicity call (relative viability < 0.9); conditions: 10 µM

Row | Compound | cytotoxicity call
1 | COc1ccc(S(=O)(=O)N2C[C@H](O)COC[C@@H]3O[C@H](CC(=O)N[C@@H]4CCN(Cc5ccccc5)C4)CC[C@H]32)cc1 | inactive
2 | C[C@H]1CN([C@@H](C)CO)C(=O)c2cc(NC(=O)Nc3ccc(F)cc3)ccc2O[C@H]1CN(C)CC1CCCCC1 | inactive
3 | C[C@@H]1CN([C@@H](C)CO)C(=O)c2cc(NC(=O)c3ccccc3)ccc2O[C@@H](C)CCCCO[C@@H]1CN(C)C(=O)NC1CCCCC1 | inactive
4 | COc1ccc(S(=O)(=O)N(C)C[C@@H]2Oc3ccc(NC(=O)Cc4ccccc4)cc3C(=O)N([C@@H](C)CO)C[C@@H]2C)cc1 | inactive
5 | C=c1cc(C)ccc1=C1NN=C(NC(=O)CC)O1 | inactive
6 | C[C@H]1CCCCO[C@H](CN(C)Cc2ccc(C(F)(F)F)cc2)[C@@H](C)CN([C@@H](C)CO)C(=O)c2cc(NC(=O)NC3CCCCC3)ccc2O1 | inactive
7 | COc1ccc(NC(=O)Nc2ccc3c(c2)CC(=O)N([C@@H](C)CO)C[C@H](C)[C@@H](CN(C)Cc2ccc(Oc4ccccc4)cc2)O3)cc1 | inactive
8 | COc1ccc(S(=O)(=O)Nc2ccc3c(c2)C(=O)N([C@@H](C)CO)C[C@H](C)[C@@H](CN(C)C(=O)Nc2c(C)noc2C)OCCCC[C@@H](C)O3)cc1 | inactive
9 | COc1ccc(S(=O)(=O)N2c3ccc(Cl)cc3[C@](O)(c3ccccc3Cl)[C@@H]2C(=O)N2CCC[C@H]2C(N)=O)cc1OC | inactive
10 | C[C@@H]1CN([C@H](C)CO)C(=O)Cc2cc(NC(=O)CCC(F)(F)F)ccc2O[C@H]1CN(C)Cc1ccc(Oc2ccccc2)cc1 | inactive
11 | C[C@@H]1CCCCO[C@H](CN(C)C(=O)Nc2ccc(F)cc2)[C@@H](C)CN([C@@H](C)CO)C(=O)c2cc(NC(=O)CCC(F)(F)F)ccc2O1 | inactive
12 | CCc1nc2ccc(C(=O)NC3CCN(Cc4ccccc4)CC3)cn2c1N(C)Cc1cc2ccccc2s1 | active
13 | CCCNC(=O)C[C@H]1CC[C@H]2[C@@H](COc3ccc(NC(=O)Nc4ccc(C#N)cc4)cc3C(=O)N2C)O1 | inactive
14 | Cc1noc(C)c1NC(=O)N(C)C[C@@H]1Oc2ccc(NS(C)(=O)=O)cc2CC(=O)N([C@H](C)CO)C[C@H]1C | inactive
15 | O=C(N[C@H]1CC=CC[C@H](CC(=O)N(CCO)Cc2ccccc2)C(=O)N[C@@H](Cc2ccccc2)COC1=O)OCC1c2ccccc2-c2ccccc21 | active
16 | C[C@@H]1CN([C@@H](C)CO)C(=O)c2cc(NS(=O)(=O)c3ccc(F)cc3)ccc2O[C@@H](C)CCCCO[C@@H]1CN(C)Cc1ccc(C(=O)O)cc1 | inactive
17 | O=C(CCCCn1c(=O)[nH]c2ccccc2c1=O)N1CCN(c2ncccn2)CC1 | inactive
18 | CN1CCCN=C1C=Cc1cccc(O)c1.O=C(O)c1cc2ccccc2c(Cc2c(O)c(C(=O)O)cc3ccccc23)c1O | inactive
19 | NCCCCCNC(=O)[C@H]1C[C@H]2C(=O)NCC(=O)N2[C@H]1c1cccc(OCCO)c1 | inactive
20 | COc1ccc(NC(=O)Nc2cccc3c2O[C@H](CN(C)Cc2ccc(-c4ccccc4)cc2)[C@H](C)CN([C@H](C)CO)C3=O)cc1 | active
21 | CNC(=O)c1ccc(Nc2ncc(C(F)(F)F)c(NCc3nccnc3N(C)S(C)(=O)=O)n2)cc1 | active
22 | COc1ccc(NC(=O)N(C)C[C@H]2Oc3ccc(NC(=O)Nc4ccc(C(F)(F)F)cc4)cc3CC(=O)N([C@H](C)CO)C[C@H]2C)cc1 | inactive
23 | C[C@H](CO)N1C[C@H](C)[C@@H](CN(C)Cc2ccc(Oc3ccccc3)cc2)Oc2ccc(NC(=O)Nc3ccccc3)cc2CC1=O | inactive

Row | Compound | cytotoxicity call
24 | Nc1ccccc1C(=O)C[C@H](N)C(=O)O | inactive
25 | Cc1noc(C)c1S(=O)(=O)Nc1ccc2c(c1)C(=O)N([C@H](C)CO)C[C@H](C)[C@H](CN(C)C(=O)Nc1ccc3c(c1)OCO3)O2 | inactive
26 | COc1ccc(S(=O)(=O)N(C)C[C@H]2Oc3ccc(NC(=O)C4CC4)cc3CC(=O)N([C@H](C)CO)C[C@@H]2C)cc1 | inactive
27 | C[C@H](CO)N1C[C@H](C)[C@@H](CN(C)C(=O)Nc2cccc3ccccc23)Oc2c(NC(=O)Nc3ccc(F)cc3)cccc2C1=O | inactive
28 | C[C@H]1CN([C@@H](C)CO)C(=O)Cc2cc(NC(=O)Cc3ccccc3)ccc2O[C@H]1CN(C)Cc1ccc(C(F)(F)F)cc1 | inactive
29 | C[C@@H]1CCCCO[C@H](CN(C)Cc2ccc3c(c2)OCO3)[C@H](C)CN([C@@H](C)CO)C(=O)c2cc(NC(=O)Nc3ccc(C(F)(F)F)cc3)ccc2O1 | active
30 | CO[C@H](C(=O)N(C)C[C@@H]1OCc2ccccc2-c2c(n(C)c3ccccc23)C(=O)N([C@@H](C)CO)C[C@@H]1C)c1ccccc1 | inactive
31 | COC(=O)C1=CC(CCCO)=C[C@@H](c2cccs2)N(Cc2cccc(OC(F)(F)F)c2)C=C1C(=O)OC | inactive
32 | C[C@H]1CCCCO[C@@H](CN(C)S(=O)(=O)c2cccs2)[C@@H](C)CN([C@@H](C)CO)C(=O)c2cc(NC(=O)C3CCCCC3)ccc2O1 | inactive
33 | CNC[C@@H]1Oc2ccc(NS(=O)(=O)c3cn(C)cn3)cc2C(=O)N([C@H](C)CO)C[C@H]1C | inactive
34 | C[C@H](CO)N1C[C@H](C)[C@@H](CN(C)C(=O)Nc2cccc3ccccc23)Oc2ccc(NC(=O)Nc3cccc4ccccc34)cc2C1=O | inactive
35 | C[C@H](CO)N1C[C@H](C)[C@@H](CN(C)Cc2ccc(C(F)(F)F)cc2)Oc2ccc(NC(=O)Nc3ccc4c(c3)OCO4)cc2C1=O | inactive
36 | Cc1noc(C)c1NC(=O)Nc1ccc2c(c1)C(=O)N([C@@H](C)CO)C[C@H](C)[C@@H](CN(C)C(=O)Nc1c(C)noc1C)OCCCC[C@H](C)O2 | inactive
37 | C[C@@H]1CN([C@H](C)CO)C(=O)c2cc(NC(=O)Nc3ccccc3)ccc2O[C@@H](C)CCCCO[C@H]1CN(C)C(=O)C1CCCCC1 | inactive
38 | CCCC#Cc1cnc2c(c1)C(=O)N([C@H](C)CO)C[C@H](C)[C@H](CN(C)S(=O)(=O)c1cn(C)cn1)O2 | inactive
39 | Cc1ccc(S(=O)(=O)N(C)C[C@@H]2Oc3ccc(NS(=O)(=O)c4c(C)noc4C)cc3CC(=O)N([C@H](C)CO)C[C@H]2C)cc1 | inactive
40 | COc1ccccc1C(=O)Nc1ccc2c(c1)C(=O)N(C)[C@H]1CC[C@H](CC(=O)NCc3ccc(Cl)c(Cl)c3)O[C@@H]1CO2 | inactive
41 | C[C@@H]1CCCCO[C@@H](CN(C)Cc2ccc(C(F)(F)F)cc2)[C@H](C)CN([C@H](C)CO)C(=O)c2cc(NS(=O)(=O)c3ccc(Cl)cc3)ccc2O1 | active
42 | O=C(C1=C[C@H](c2ccsc2)C[C@H](OCCCCO)O1)N1CCN(Cc2ccc3c(c2)OCO3)CC1 | inactive
43 | CN1CCN(C(=O)C[C@H]2C[C@@H]3c4cc(NS(=O)(=O)c5ccc(F)cc5)ccc4O[C@@H]3[C@@H](CO)O2)CC1 | inactive
44 | C[C@H]1CN([C@@H](C)CO)S(=O)(=O)c2ccc(Br)cc2O[C@H]1CN(C)C(=O)CCN1CCCCC1 | inactive
45 | O=C1N(CCS(=O)(=O)c2ccccc2)Cc2ccccc2C[C@@]12COC(c1ccc(OCCCO)cc1)=N2 | active
46 | C[C@@H]1CCCCO[C@H](CN(C)CC2CC2)[C@H](C)CN([C@H](C)CO)C(=O)c2cc(NC(=O)C3CCCCC3)ccc2O1 | inactive

Source: the antibiotic and cytotoxicity screens of Wong et al. (2023)
